A selection: hits, their analogues and other compounds. The true share with any hit is near 5.8%.
PINK1 modulator: changes PINK1 expression; Potency, µM (top dose mostly 76.6 µM), usual class: activators; PINK1 immunofluorescence, high-content cytometry, 24 h; actives 0.2% (n = 410,000); active = well fitted activation curve with a large enough effect; inconclusive = small, poorly fitted or top-dose-only effect; cell line not stated here; also: nearly all actives have a fitted effect of over 65% in size
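Stable cell line, 250 cells/well, 12 h attachment; compounds pinned at 5 concentrations, 24 h; CCCP control. Fixed with nuclear dye, primary antibodies 12 h at 10 degrees C, secondary plus cell stain; laser-scanning cytometer read.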
SW480 rerep: induces DNA re-replication in SW480 colon adenocarcinoma cells. actives 1.8% (n = 340,000). Potency, µM (series often up to 46.1 µM), most hits filed as activators. AID 624297. SW480 DNA re-replication, Hoechst DNA content imaging, 48 h; also: nearly all actives have a fitted effect of over 55% in size
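Quantitative HTS format with DMSO vehicle controls; 48 hr drug incubation at 37 C, then 40 min Hoechst staining and scanning imager measurement at 405 nm excitation.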
MCF10A rereplic: inducers of DNA re-replication in MCF 10A breast cells | MCF 10A DNA re-replication, Hoechst nuclear intensity, 48 h | Potency, µM (top dose mostly 46.1 µM), actives largely listed as activators | actives 2.9% (n = 350,000) | AID 624296; also: nearly all actives have a fitted effect of over 50% in size
12-LOX inh: inhibitors of human 12S-lipoxygenase ALOX12. AID 1671190. P18054. Potency, µM (highest dose often 108 µM), most hits filed as inhibitors. purified 12hLO, xylenol orange hydroperoxide absorbance. actives 1.1% (n = 580,000)
Target sequence (P18054 whole entry, looked up): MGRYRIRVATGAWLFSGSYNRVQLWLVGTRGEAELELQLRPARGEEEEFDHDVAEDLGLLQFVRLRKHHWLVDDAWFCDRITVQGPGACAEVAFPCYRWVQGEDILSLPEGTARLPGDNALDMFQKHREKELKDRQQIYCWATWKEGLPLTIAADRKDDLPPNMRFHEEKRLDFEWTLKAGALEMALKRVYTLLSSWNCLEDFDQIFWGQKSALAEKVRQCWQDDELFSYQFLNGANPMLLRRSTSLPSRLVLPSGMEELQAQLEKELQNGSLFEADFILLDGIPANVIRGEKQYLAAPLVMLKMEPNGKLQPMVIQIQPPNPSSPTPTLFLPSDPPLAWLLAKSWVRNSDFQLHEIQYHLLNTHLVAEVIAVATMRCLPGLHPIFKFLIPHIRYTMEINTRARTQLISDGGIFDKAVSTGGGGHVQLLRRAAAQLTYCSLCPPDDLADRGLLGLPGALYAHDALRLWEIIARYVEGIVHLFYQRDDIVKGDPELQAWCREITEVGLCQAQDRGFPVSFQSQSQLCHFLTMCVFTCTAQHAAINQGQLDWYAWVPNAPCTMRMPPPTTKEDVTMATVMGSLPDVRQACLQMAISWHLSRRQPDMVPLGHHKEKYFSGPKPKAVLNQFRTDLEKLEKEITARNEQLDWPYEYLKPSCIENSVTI
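Hydroperoxide product was detected by ferrous iron/xylenol orange as the 573 to 405 nm absorbance ratio. Arachidonic acid at 40 uM (final) was turned over for 30 min at room temperature by 150 nM human 12hLO, pH 7.0 Hepes buffer, after 15 min compound preincubation.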
KB-3-1 tox: kills parental KB-3-1 adenocarcinoma cells. Potency, µM (series often up to 46.1 µM), most hits filed as cytotoxic. actives 1.4% (n = 400,000). KB-3-1 viability, CellTiter-Glo ATP luminescence, 72 h. AID 1347075; also: nearly all actives have a fitted effect of over 60% in size
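Multi-concentration cytotoxicity screen in KB-3-1 cells grown in DMEM lacking phenol red with 10% FBS. After 72 h at 37 °C with compound, ATP-dependent luminescence was recorded.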
KB-V1 cytotox: KB-V1 MDR subline cytotoxicity; KB-V1 MDR cells viability, CellTiter-Glo, 72 h; Potency, µM (series often up to 46.1 µM), most hits filed as cytotoxic; actives 3.4% (n = 400,000); AID 1347076; also: nearly all actives have a fitted effect of over 60% in size
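Compound-treated KB-V1 multidrug-resistant cells, 72 h, 37 degrees C; viability by CellTiter-Glo. Fitted qHTS curves give the values.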
Numbers stand for hits; . = inactive; ? = inconclusive; / = no result shown; ! = not confirmed by another sample; [ ] = another dose, or the depositor's remark. Unless noted, calls follow the shape of the dose curve; as a rule, active = well fitted curve in the direction sought with a large enough effect; inconclusive = small, poorly fitted or top-dose-only effect, or another doubt; inactive = no such curve, though single readings can be large; an effect the other way counts as inactive or inconclusive.

SMILES	PINK1 modulator	SW480 rerep	MCF10A rereplic	12-LOX inh	KB-3-1 tox	KB-V1 cytotox
N#CCc1nc2ccc(S(=O)(=O)N3CCOCC3)cc2s1	.	.	13µM	.	.	.
CCN(CC)S(=O)(=O)c1ccc(C(=O)NCCc2cc3c(OC)ccc(OC)c3[nH]c2=O)cc1	.	.	?	.	.	7.3µM
Clc1cccc(-c2nc(-c3ccccn3)no2)c1	.	.	.	.	?	.
C=CCN1CCN(C(=O)CCC[C@@H]2[C@H]3CCCN4CCC[C@@H](CN2Cc2cccnc2)[C@@H]34)CC1	/	/	/	.	/	/
CCCN1CCc2c(sc(NC(=O)CCS(=O)(=O)c3ccccc3)c2C(N)=O)C1	.	18µM	21µM	.	/	/
CC(C)c1ncncc1C(=O)NCCNc1cnccn1	/	/	/	.	/	/
Cc1ccc(C(=O)/C=C/c2ccc(-c3ccccc3Br)o2)cc1	/	/	/	1.12µM	/	/
COc1cc(OC)cc(C(=O)NCC(=O)Nc2ccc(C)c(Cl)c2)c1	.	.	.	.	.	.
CSc1ccc(NC(C)=O)cc1	/	/	/	.	/	/
COc1cc(-c2nc3c(c(C)nn3-c3ccccc3)c3cc(OC)c(OC)cc23)ccc1O	.	.	13µM	.	?	?
C1CC1Cc1noc(CN2CCN(C3C4CC5CC(C4)CC3C5)CC2)n1 (centres undefined)	.	.	2.91µM	.	.	.
CNc1ccc(Br)cc(C(=O)/C=C/c2ccc3c(c2)OCO3)c1=O	.	?	?	?	?	?
N#Cc1ccc(C(=O)/C=C/c2cc3ccccc3nc2N2CCOCC2)cc1	/	/	/	11.2µM	/	/
O=S(c1cc(Cl)cc(Cl)c1O)c1cc(Cl)cc(Cl)c1O	?	.	13.3µM	28.2µM	?	?
Cc1cccc(N=C2NC(=O)/C(=C/c3cccs3)S2)c1	.	.	?	.	.	.
COCCN(Cc1cc2cc(C)cc(C)c2nc1Cl)C(=O)Nc1ccccc1	.	?	.	.	?	5.8µM
Cc1ccc(Cn2nnc3c(=O)n(CC(=O)NCc4ccccc4)cnc32)cc1	.	9.2µM	9.2µM	.	?	.
CCCC1=Nc2cc(C(=O)NC(C)c3ccccc3)ccc2Sc2ccc(C)cc21 (centres undefined)	.	/	/	.	.	.
CC(=O)Nc1nc(C23CC4CC(CC(C4)C2)C3)cs1	/	/	/	.	/	/
CCCCC1(Cc2ccc([N+](=O)[O-])cc2)C(=O)N(c2ccccc2)N(c2ccccc2)C1=O	.	.	?	.	?	16µM
Cc1ccc2c(CNCc3cccs3)c(C(=O)O)n(Cc3ccc(F)cc3)c2c1	.	/	/	.	12µM	.
C=CCN=c1scc(-c2ccccc2)n1/N=C/c1ccccn1	.	?	?	?	1.5µM!	7.3µM!
O=C(CNC(=O)c1cc(-c2ccccc2)nn1-c1ccccc1)Nc1ccccc1Br	.	.	12µM	.	.	.
COc1ccc(S[C@]2(c3nc(C)no3)CC(=O)N(c3ccc(OC)cc3)[C@@H]2c2ccc(OC)cc2)cc1	/	/	/	14µM	/	/
O=C(NNS(=O)(=O)c1ccccc1)c1cnn(-c2ccccc2)c1-n1cccc1	.	.	.	.	.	16µM
SMILES	PINK1 modulator	SW480 rerep	MCF10A rereplic	12-LOX inh	KB-3-1 tox	KB-V1 cytotox
CN1CCN(c2ncnc3sc4c(c23)CCN(Cc2ccco2)C4)CC1	/	/	/	.	/	/
CC(=O)c1c(C)oc2c1cc(NS(=O)(=O)c1ccc(C(C)(C)C)cc1)c1ccccc12	.	/	/	.	.	.
O=C(CCc1nc2ccccc2c(=O)[nH]1)Nc1cc(Cl)ccc1N1CCCC1	.	.	.	.	.	15µM
Cc1nc2c(-c3ccc(F)cc3)c(C)nn2c(C)c1CCC(=O)N1CCC(Cc2ccccc2)CC1	.	.	21µM	?	?	.
O=c1[nH]c(CN2CCN(S(=O)(=O)/C=C/c3ccccc3)CC2)nc2ccccc12	.	.	.	.	.	.
S=C(NCc1ccc2[nH]c3c(c2c1)CCCC3)Nc1ccccc1Cl	.	.	3.66µM	?	?	?
Cc1ccc(C(=O)N(Cc2cccs2)c2ccccn2)cc1	/	/	/	.	/	/
COc1ccc(-c2[nH]nc3nc(N4CCN(C(=O)c5ccoc5)CC4)cc(C(F)(F)F)c23)cc1	.	/	/	.	?	6.51µM
Cc1occc1-c1nnc(SCC(=O)NC(C)(C)C)n1C(C)c1ccccc1 (centres undefined)	.	.	.	.	.	.
COc1ccc2nc(/C(C#N)=C\c3ccc(C(=O)O)cc3)[nH]c2c1	?	18.4µM	.	.	.	.
O=C1C=CC(=C(c2ccc(O)cc2)c2ccc(O)cc2)C=C1	.	?	6.5µM	?	5.8µM	?
O=C(CCCc1nc2ccccc2s1)NCc1ccccc1	.	.	.	.	.	23.1µM
COc1ccc(C(=O)Oc2ccc(C(C)C)cc2)cc1I	/	/	/	.	/	/
O=c1c2ccccc2sn1-c1nccs1	.	?	16µM	1.6µM	.	.
Cc1cccc(Cn2c(N3CCN(c4cccc(Cl)c4)CC3)nc3c2c(=O)n(C)c(=O)n3C)c1	/	/	/	.	/	/
COc1cccc(/C(O)=C/c2nc3ccc(C(=O)NCCc4cccc(C)c4)cc3[nH]c2=O)c1	?	/	?	.	?	?
CCN(CC)C(=O)c1ccc(-c2nnc(Nc3ccc(O)cc3)c3ccccc23)cc1	.	.	.	.	.	.
Cn1c(=O)c2c(ncn2CC(O)COc2ccc(C(C)(C)C)cc2)n(C)c1=O (centres undefined)	/	/	/	.	/	/
CCCCC(=O)Nc1ccc(C(=O)N(CC)c2ccccc2C)cc1	.	?	.[9.22 µM]	.	.	14.6µM
O=C(CCCN1C(=O)/C(=C/c2ccccc2OC(F)F)SC1=S)Nc1cccnc1	.	?	23.1µM	.	?	?
CCOc1cc(-c2cc(-c3ccc(C)o3)nc(N)c2C#N)ccc1O	.	?	?	?	?	23µM
O=C(Nc1cc(S(=O)(=O)N2CCCCC2)ccc1Cl)c1ccccc1NS(=O)(=O)c1ccc(F)cc1	?	?	?	?	4.6µM	?
CCOC(=O)c1ccc(Nc2nc(N)c3cc(OC)c(OC)cc3n2)cc1	.	?	21µM	?	.	.
O=Cc1cccn1-c1cccc(Br)c1	/	/	/	.	/	/
COc1cc(NC(=O)CCn2ccnc2)cc(OC)c1OC	/	/	/	.	/	/
COc1ccc(CN2CCCC3(C2)C(=NC2CCCCC2)NC(=O)N3c2cc(F)cc(F)c2)cc1 (centres undefined)	/	/	/	.[6.33 µM]	/	/
COc1ccccc1-c1nc(N(C)Cc2ccco2)c2ccccc2n1	.	/	/	?	/	/
CCC(CO)NCc1sccc1C (centres undefined)	.	.	.	.	.	.

Bioassay records deposited in PubChem by National Center for Advancing Translational Sciences (NCATS).
